Among all 53,000 compounds or so, about 900 (1.7%) showed an effect of 50% or more. The full list was thinned out, with strong results kept by preference.
test system: Mycobacterium tuberculosis; experiment: Cornell - Phenotypic assay to identify agents that inhibit growth of Mycobacterium tuberculosis; type: functional; parameters: scale not given: direction of the effect not stated beside the values; conditions: 10 mM as filed; unlikely as a test dose

First: O=C(c1cc(Cn2ccc3ccccc32)[nH]n1)N1CCC[C@H]1CO
Second: COc1cccc(CC(=O)N2CCCC2c2nc(C)c(F)c(O)n2)c1 (stereo not given)
The “Percent Effect” value of the first is higher: 36.89% for the first, -107.1% for the second.

Going from Cc1c(CN2C[C@@H](O)[C@H](Oc3cccc(F)c3)C2)cnn1C to Cc1cccc(CN2Cc3ccnn3CC(COCC3CC3)C2)n1.O=C(O)C(F)(F)F (stereo not given), the “Percent Effect” value rises from -27.75% to 10.51%.

Going from CCCc1cc(=O)[nH]c(-n2nc(C3CC3)cc2N)n1 to Cc1cc(=O)[nH]c(-n2nc(C3CC3)cc2N)n1, the “Percent Effect” value falls from 107.6% to 39.12%.

Going from CC(C)c1cc(=O)[nH]c(-n2nc(C3CC3)cc2N)n1 to CCc1cc(=O)[nH]c(-n2nc(C3CC3)cc2NC(=O)C2CC2)n1, the “Percent Effect” value rises from 108.3% to 108.9%.

Going from CCCc1cc(=O)[nH]c(SCc2ccccn2)n1 to CCCc1cc(=O)[nH]c(-c2cccc(CN3CCCCCC3)c2)n1, the “Percent Effect” value rises from -4.123% to 11.6%.

First: Cn1nc(CNC(=O)C2CC2)cc1C1CC1
Second: O=C(NCCn1cnnc1C1CC1)c1c(O)cc(F)cc1F
The “Percent Effect” value of the first is higher: 29.19% for the first, -13.58% for the second.

Compared with CC(C)c1cc(=O)[nH]c(C(C)(C)N)n1.Cl, CCc1c(C)nc(-n2nc(C3CC3)cc2NC(C)=O)[nH]c1=O is higher in “Percent Effect” value: 8.844% for the first, 9.536% for the second.

Compared with CCN1CCCC(CNC(=O)C2(c3cc(C)cc(C)c3)CCC2)C1 (stereo not given), Cc1ccc(N(C)C2CCCN(C(=O)Nc3ccc(F)cc3F)C2)cc1 (stereo not given) is higher in “Percent Effect” value: -9.012% for the first, 17.1% for the second.

Going from CCNC(=O)NCc1ccc(-n2ccc(C(F)(F)F)n2)cc1 to COc1ccc(Br)c(NC(=O)NCc2ncnn2C)c1, the “Percent Effect” value falls from 21.88% to -5.732%.

Going from COCc1nnc(C(=O)N2CCC(N3CCCCC3)CC2)o1 to O=C(c1cc(F)ccc1O)N1CCN(C2CCOCC2)CC1, the “Percent Effect” value rises from -29.51% to 23.2%.

First: Cc1ccc(-c2ccc(Cl)nn2)cc1S(N)(=O)=O
Second: COC(=O)c1ccc2c(-c3ccnc(NCCO)n3)c[nH]c2c1
The “Percent Effect” value of the first is higher: 6.758% for the first, -4.775% for the second.

Compared with CC(=O)N1CCC(c2n[nH]cc2-c2ccnc(N)c2)C1 (stereo not given), COc1ccc2[nH]cc(-c3ccnc(N4CCC(C)CC4)n3)c2c1 is higher in “Percent Effect” value: -32.92% for the first, 24.84% for the second.

Going from CC(C)(C)NC(=O)N1CCCn2nc(C(=O)Nc3ccccc3)cc2C1 to Cc1ncc(C(=O)OCC2CCN(c3ccccc3)C2)s1 (stereo not given), the “Percent Effect” value falls from 16.42% to -13.58%.

Going from Cc1nnsc1C(=O)NCc1nn(C2CCCC2)c2c1CCCC2 to Cc1nc(N2CCCC2)nc2c1CCN(Cc1ccsc1)CC2.O=C(O)C(F)(F)F, the “Percent Effect” value rises from 22.48% to 72.79%.

Compared with Cn1cc(-c2nc(C(=O)N3CCCC3c3cnn(C)c3)cs2)cn1 (stereo not given), COCCO[C@@H]1CCN(C(=O)c2ccnnc2)[C@H]1Cc1cnn(C)c1 is lower in “Percent Effect” value: 20.68% for the first, 2.018% for the second.

First: Cc1nn(CC(C)C)c(N(C)C)c1CNCc1ccnn1C
Second: Cc1nn(C)c(N(C)C)c1CNCc1ccnn1C
The “Percent Effect” value of the first is lower: -14.58% for the first, 46.97% for the second.

First: COc1ncccc1CNCc1c(C(C)C)nn(C)c1OC
Second: COc1ncccc1CNCc1c(C(C)C)nn(C)c1N(C)C
The “Percent Effect” value of the first is lower: 20.17% for the first, 63.07% for the second.

Going from CC(C)c1nn(C)c(N(C)C)c1CNCc1ccnn1C to CCOc1ncccc1CNCc1c(C(C)C)nn(C)c1N(C)C, the “Percent Effect” value falls from 65.83% to -29.31%.

Going from COc1cc(CNCc2c(C)nn(C)c2N(C)C)ccc1C to COc1cc(CNCc2c(C)nn(C)c2N(C)C)ccn1, the “Percent Effect” value rises from 13.2% to 97.38%.

Compared with COc1cc(CNCc2c(C)nn(CC(C)C)c2N(C)C)ccn1, COc1ncccc1CNCc1c(C)nn(C)c1N(C)C is lower in “Percent Effect” value: -17.24% for the first, -66.33% for the second.

Going from COCCOc1ncccc1CNCc1c(C)nn(C)c1N(C)C to CCOc1ncccc1CNCc1c(C)nn(C)c1N(C)C, the “Percent Effect” value falls from 87.98% to -13.13%.

First: CCn1cc(CNC(=O)C(C)C)cn1
Second: CCn1cc(NC(=O)CN2C(=O)CC(C)(C)c3ccccc32)cn1
The “Percent Effect” value of the first is lower: 7.058% for the first, 23.89% for the second.

Going from Cc1cc(C)cc(OCCCn2nc3ccccn3c2=O)c1 to CC(=O)c1cccc(NC(=O)Cn2nc(-c3cccs3)oc2=O)c1, the “Percent Effect” value falls from 34.72% to -19.71%.

Compared with Cc1cc(N2CCC(O)(CN(C)C(=O)CCN)CC2)c2cnccc2n1, Cc1nc(N2CCOCC2)nc2c1CCN(Cc1cccnc1)CC2.O=C(O)C(F)(F)F is lower in “Percent Effect” value: 43.24% for the first, 26.93% for the second.

Going from O=C(O)CC(O)(CC(=O)O)C(=O)O.c1ccc([C@@H]2CN(Cc3cccnc3)C[C@H]2c2cc[nH]n2)cc1 to O=C(O)CC(O)(CC(=O)O)C(=O)O.c1ccc([C@@H]2CN(Cc3ccncc3)C[C@H]2c2cc[nH]n2)cc1, the “Percent Effect” value falls from 51.47% to 17.96%.

First: COc1ccc([C@@H]2CN(Cc3ccncc3)C[C@H]2c2cc[nH]n2)cc1.O=C(O)CC(O)(CC(=O)O)C(=O)O
Second: CCNC(=O)[C@@H]1C[C@@H](NC(=O)Cc2ccncc2)CN1Cc1ccsc1
The “Percent Effect” value of the first is higher: 34.94% for the first, 31.97% for the second.

Going from O=C1CC(c2ccccc2)c2c(c(C(=O)O)cn2-c2ccccc2)N1 (stereo not given) to COc1ccc2[nH]cc(-c3ccnc(NC4CCCC4)n3)c2c1, the “Percent Effect” value rises from 15.99% to 104.1%.

Going from Cc1cccc(NC(C)C(=O)Nc2nccs2)c1 (stereo not given) to CCNC(=O)[C@@H]1C[C@@H](NC(=O)Cc2cc(C)no2)CN1Cc1ccsc1, the “Percent Effect” value falls from 6.251% to -13.59%.

First: CCNC(=O)[C@@H]1C[C@H](NC(=O)Cn2ccnc2)CN1Cc1ccsc1
Second: Cc1nc(N2CCOCC2)nc2c1CCN(Cc1ccsc1)CC2.O=C(O)C(F)(F)F
The “Percent Effect” value of the first is higher: 104.2% for the first, 27.7% for the second.

Going from Cn1cc(CN2CCC(c3ncc(Cl)cc3S(C)(=O)=O)CC2)cn1 to Cc1nc(C)c2c(n1)CCN(Cc1ccco1)CC2, the “Percent Effect” value falls from 39.28% to -0.9283%.

First: Cc1nc(N2CCCC2)nc2c1CCN(Cc1ccoc1)CC2.O=C(O)C(F)(F)F
Second: Cc1nc(N2CCCC2)nc2c1CCN(Cc1ccco1)CC2.O=C(O)C(F)(F)F
The “Percent Effect” value of the first is lower: 56.27% for the first, 96.95% for the second.

Going from Cc1nc(N2CCCC2)nc2c1CCN(Cc1nccn1C)CC2.O=C(O)C(F)(F)F to Oc1nc(N2CCCC2)nc2c1CCN(Cc1ccsc1)CC2, the “Percent Effect” value rises from 0.1901% to 2.378%.

With CC(C)Oc1ncnc2c1CCN(Cc1ccco1)CC2.O=C(O)C(F)(F)F the “Percent Effect” value was 21.95%.

Reference: ChEMBL document CHEMBL3988442, “University of Dundee, Small-Polar-MMV Screening Library” (2021)
